The values that follow come from PubChem BioAssay (NCI).

Compounds without any hit were thinned out: in the full panel of roughly 83,000, 20% have a hit.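 Interpretation: 100, growth as untreated; towards 0, rising growth inhibition; 0, no net growth; 0 to -100, cell death. Compounds scoring below 10 were considered active.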 Values without a mark were called inactive. Calls of active or inactive are those of the source.

Among the test systems are HCT-15 colon; HT29 colon; SNB-75 CNS; SNB-19 CNS; U251 CNS; PC-3 prostate; SK-MEL-5 melanoma; UACC-62 melanoma; LOX IMVI melanoma; SK-MEL-28 melanoma.
Common to all, as to test: NCI-60 one-dose screen, 48 h (100 = growth as untreated, 0 = no growth, -100 = all killed)
Common to all, as to settings: 10 µM unless noted

Take `CC(=O)[C@H]1CC[C@H]2[C@@H]3C[C@H](C)C4=CC(=O)CC[C@]4(C)[C@H]3C(=O)C[C@]12C`: the growth with HCT-15 colon is 97.3%; in the test on HT29 colon it was 101%; in the test on SNB-75 CNS it was 89.6%; in the test with SNB-19 CNS, 100%; in the test on U251 CNS it was 98.2%; with PC-3 prostate it was 91.2%. Further, the growth is 100% with SK-MEL-5 melanoma, 97.1% in the test on UACC-62 melanoma, 92.2% in the test with LOX IMVI melanoma and 115% in the test with SK-MEL-28 melanoma.

For `CC(=O)Nc1cc2c3c(cccc3c1)-c1ccccc1-2`, the growth was 79.4% in the test with HCT-15 colon; 108% in the test on HT29 colon; 60.1% with SNB-75 CNS; 91.2% in the test with SNB-19 CNS; 75.3% with U251 CNS; 57.9% in the test with PC-3 prostate. The growth is 102% with SK-MEL-5 melanoma, 89% in the test with UACC-62 melanoma, 75.9% with LOX IMVI melanoma and 103% in the test with SK-MEL-28 melanoma.

As for `Cc1csc(C#Cc2cncc(O)c2)n1`, the growth in the test on HCT-15 colon was 112%; with HT29 colon, 110%; in the test with SNB-75 CNS, 139%; with SNB-19 CNS, 112%; in the test with U251 CNS it was 107%; with PC-3 prostate, 106%. Moreover, the growth in the test on SK-MEL-5 melanoma was 82.6%; in the test with UACC-62 melanoma, 98.7%; with LOX IMVI melanoma, 116%; with SK-MEL-28 melanoma, 111%.

For `COC(=O)[C@H](Cc1cn(C)cn1)NC(=O)[C@H](C)NC(=O)Nc1cc(C(F)(F)F)cc(C(F)(F)F)c1`, the growth with HCT-15 colon is 37.7% [100 µM]; with HT29 colon, -67.5% [100 µM] (active); in the test on SNB-75 CNS, -78.3% [100 µM] (active); with SNB-19 CNS, -82.5% [100 µM] (active); in the test with U251 CNS it was -93.8% [100 µM] (active); in the test with PC-3 prostate, -83.7% [100 µM] (active). The growth in the test with SK-MEL-5 melanoma is -95.4% [100 µM] (active); in the test on UACC-62 melanoma, -93% [100 µM] (active); in the test with LOX IMVI melanoma, -81% [100 µM] (active); in the test on SK-MEL-28 melanoma, -94.4% [100 µM] (active).

For the molecule `O=C(COc1ccc(/C=C2\Oc3ccc4ccccc4c3C2=O)cc1)c1ccc([N+](=O)[O-])cc1`, the growth was 88.4% in the test on HCT-15 colon; 109% with HT29 colon; 91.3% with SNB-75 CNS; 94.6% in the test on SNB-19 CNS; 94.4% in the test on U251 CNS; 86.8% with PC-3 prostate. Moreover, the growth in the test on SK-MEL-5 melanoma was 92.3%; with UACC-62 melanoma, 91.7%; with LOX IMVI melanoma, 35.5%; with SK-MEL-28 melanoma, 106%.

Consider `O=C1c2cccc(NCCN=Cc3ccccc3O)c2C(=O)c2c(NCCN=Cc3ccccc3O)cccc21`, for which the growth was 38.7% in the test on HCT-15 colon; -4.87% (active) with HT29 colon; 29.3% with SNB-75 CNS; 14.3% in the test on SNB-19 CNS; 7.41% (active) in the test with U251 CNS; 10.2% in the test on PC-3 prostate. Besides, the growth is 52.7% in the test with SK-MEL-5 melanoma, 81.5% with UACC-62 melanoma, -3.1% (active) with LOX IMVI melanoma and 50.2% in the test with SK-MEL-28 melanoma.

For the molecule `O=c1oc2c(cc1-c1ccc([N+](=O)[O-])cc1)C(O)Oc1ccccc1-2` (stereo not given), the growth with HCT-15 colon was 92.2%; in the test on HT29 colon, 99.9%; in the test with SNB-75 CNS, 111%; in the test with SNB-19 CNS, 83.4%; in the test with U251 CNS it was 97.6%; in the test on PC-3 prostate, 57.5%. The growth in the test with SK-MEL-5 melanoma was 80.4%; with UACC-62 melanoma, 78.7%; in the test on LOX IMVI melanoma, 98.9%; with SK-MEL-28 melanoma, 99.4%.

Consider `CC1CN(C2CCCCC2)C(=O)NC1=O` (stereo not given), for which the growth in the test with HCT-15 colon was 104%; in the test with HT29 colon it was 105%; with SNB-75 CNS it was 93.4%; with SNB-19 CNS, 97.4%; with U251 CNS, 110%; in the test on PC-3 prostate, 94%. Besides, the growth with SK-MEL-5 melanoma is 105%; with UACC-62 melanoma it was 87.5%; in the test on LOX IMVI melanoma, 101%; in the test with SK-MEL-28 melanoma it was 116%.

For the molecule `COc1cc(C2CC(c3ccc(C)cc3)=NN2C=O)ccc1OCCN(C)C` (stereo not given), the growth with HCT-15 colon is 76%; in the test with HT29 colon, 84.2%; in the test on SNB-75 CNS, 62.2%; in the test with SNB-19 CNS it was 92.5%; in the test on U251 CNS, 92.2%; in the test on PC-3 prostate, 79%. Moreover, the growth in the test with SK-MEL-5 melanoma is 90.2%; in the test on UACC-62 melanoma it was 100%; in the test with LOX IMVI melanoma, 89.8%; with SK-MEL-28 melanoma it was 107%.

Take `COc1cnc2c(c1)C(=O)c1c-2n(CCCNC2=NCCS2)c(=O)c2cc(F)ccc12`: the growth with HCT-15 colon was 43.3%; in the test on HT29 colon it was 22.2%; in the test with SNB-75 CNS, 33.1%; in the test on SNB-19 CNS, 54.6%; in the test on U251 CNS, 12.1%; in the test on PC-3 prostate, 36.9%. Moreover, the growth in the test with SK-MEL-5 melanoma was 0.102% (active); in the test with UACC-62 melanoma, 17.4%; in the test with LOX IMVI melanoma, -73.8% (active); in the test with SK-MEL-28 melanoma, 79.2%.

On to `CC[C@@H](C)/C=C(C)/C=C/C(O)=C1\C(=O)N[C@@H](Cc2ccc(OC(=O)[C@@](OC)(c3ccccc3)C(F)(F)F)cc2)C1=O`, for which the growth in the test on HCT-15 colon is 102%; in the test on HT29 colon, 114%; in the test with SNB-75 CNS, 101%; in the test on SNB-19 CNS, 96.6%; with U251 CNS it was 83.9%; with PC-3 prostate it was 37.3%. In addition, the growth in the test on SK-MEL-5 melanoma is 110%; in the test with UACC-62 melanoma, 98.9%; in the test on LOX IMVI melanoma, 50.3%; in the test with SK-MEL-28 melanoma, 103%.
